Compound activity from PubChem BioAssay.
This is a sample that favours compounds with a hit; in the whole collection about 2.9% have one here.
ERa SRC1 pot – ER-alpha (human) coactivator binding potentiation. AID 639. TR-FRET ERalpha-LBD/SRC-Cy5 coactivator binding, 2 h; 100 = basal binding, no effect. 1.3% of 86,000 active. coactivator binding (% of control), % at 25.6 µM; in the data active = activity above about 200%;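 also: binding measured in presence of low estradiol as agonist stimulus; 0% = peptide alone without receptor and 100% = receptor with peptide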
Target sequence (P03372 whole entry, looked up, the tested form may be a part): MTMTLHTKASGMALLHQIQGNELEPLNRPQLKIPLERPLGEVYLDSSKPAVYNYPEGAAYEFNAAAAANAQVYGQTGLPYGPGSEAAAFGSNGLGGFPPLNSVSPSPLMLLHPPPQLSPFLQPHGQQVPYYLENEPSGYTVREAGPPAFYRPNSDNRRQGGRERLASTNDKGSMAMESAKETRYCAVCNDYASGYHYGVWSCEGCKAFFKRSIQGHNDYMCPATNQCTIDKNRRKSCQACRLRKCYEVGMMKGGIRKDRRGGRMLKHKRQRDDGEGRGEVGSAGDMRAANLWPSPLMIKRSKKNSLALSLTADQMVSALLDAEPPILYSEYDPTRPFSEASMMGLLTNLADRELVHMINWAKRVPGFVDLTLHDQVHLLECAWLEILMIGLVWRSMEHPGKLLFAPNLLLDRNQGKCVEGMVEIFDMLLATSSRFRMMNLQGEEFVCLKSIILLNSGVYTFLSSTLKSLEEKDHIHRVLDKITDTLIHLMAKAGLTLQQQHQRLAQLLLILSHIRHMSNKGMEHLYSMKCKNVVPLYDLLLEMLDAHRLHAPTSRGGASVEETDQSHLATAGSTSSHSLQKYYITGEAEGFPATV
ERb SRC1 inh – blocks coactivator binding to human estrogen receptor beta. TR-FRET ER-beta LBD / SRC1-Cy5 peptide binding; receptor agonist-loaded with 1 µM estradiol. inhibition, % at 25.6 µM. 1.3% of 86,000 active;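 active = compounds whose percent inhibition of the receptor-coactivator binding signal exceeds about 50% in the single-dose screen, limit read from the data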;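 also: 0% = receptor plus peptide wells without compound and 100% = peptide-only wells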
ERa coact inh – ER-alpha (human) coactivator binding inhibition; TR-FRET ER-alpha LBD / SRC-1 peptide, estradiol-bound; inhibition, % at 25.6 µM; 1.7% of 86,000 active; in the data active = inhibition above about 50%;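 also: 0% = receptor plus peptide control and 100% = peptide only without receptor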
MRP reversal – MRP-mediated drug resistance reversal. H69AR cells + 2 uM doxorubicin, CellTiter-Glo, 72 h. AID 602. differential viability (reversal), % at 10 µM. 0.04% of 85,000 active;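 active = viability drop by adding the cancer drug above about 55%, with treated viability meeting a 40% cutoff, limit read from the data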;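 also: viability without doxorubicin minus viability with 2 µM doxorubicin for each compound; larger differential means the compound sensitizes cells more to doxorubicin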
MRP-1 activ – activators of MRP-1; H69AR cells + doxorubicin, viability rescue, CellTiter-Glo; viability increase, % at 10 µM; 0.61% of 140,000 active;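 active = viability gain under doxorubicin at or above a set limit, the compound median plus 3 SD, cut at about 4.7% in these data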;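 also: MRP-1 overexpressing cells given doxorubicin 25 µM after compound pretreatment; 18-22 h compound pretreatment then 72 h with doxorubicin before readout; 0% = doxorubicin-only wells and 100% = vehicle-treated cells without doxorubicin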
Smad3 inh – inhibitors of human Smad3 transcription factor binding | TR-FRET Smad3/Dy647-FoxH1 peptide binding, europium anti-His | inhibition, % at 25 µM | 0.29% of 88,000 active | AID 630;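 active = compounds that reduce the energy-transfer binding signal between the protein and its labelled peptide by more than half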;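 also: 0% = Smad3 plus labelled peptide maximal FRET and 100% = peptide-only background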
Starred values were filed as active, the others as inactive; · = no result given; + = active, no number; [ ] = another dose, or the depositor's remark.

SMILES | ERa SRC1 pot | ERb SRC1 inh | ERa coact inh | MRP reversal | MRP-1 activ | Smad3 inh
CC1CCCC(C)N1C(=O)Nc1cccc(Cl)c1 (centres undefined) | 84 | 53* | 22 | 11 | 1 | 3
CCc1ccc(-c2nc(-c3ccncc3)no2)cc1 | 104 | -6 | -2 | 11 | 5.8* | -15
CCCCOc1ccc(C(=O)NCc2ccccn2)cc1 | 623*[fluorescence artefact?] | -15 | -37 | 5 | -2 | 10
CCC(=Nc1ccc(N)cc1)C1=C(O)C(C(=O)OC)C(C)(C)CC1=O (centres undefined) | 123 | 83*[fluorescence artefact?] | 3 | · | 0 | 1
Cc1nn(-c2ccccc2)c2sc(C(=O)c3c(N)n(C)c(=O)n(C)c3=O)cc12 | 550* | 13 | -11 | -7 | -5 | 8
CC(C)c1nc2sc3c(SCC(=O)NCc4ccco4)ncnc3c2c2c1CCC2 | +[fluorescence artefact?] | 12 | 11 | -37 | -3 | -9
CC(Sc1ncnc2ccccc12)C(=O)Nc1ccc2c(c1)OCO2 (centres undefined) | 87 | -1 | -8 | 11 | -5 | -10
COc1ccccc1NC(=O)c1cccc(NC(=O)c2ccco2)c1 | 112 | -10 | 7 | -12 | 2 | -4
Oc1ccc(N=Cc2ccc(-c3cccs3)s2)cc1 | 34 | 62*[fluorescence artefact?] | 33 | -14 | -2 | 12
Nc1c(C(=O)NCCN2CCOCC2)c2nc3ccccc3nc2n1-c1ccc2c(c1)OCO2 | 73 | 39 | 63*[fluorescence artefact?] | -26 | -3 | -3
C[N@@+]1(Cc2ccc(Cl)c(Cl)c2)CCC[C@@H]1c1ccc[n+](Cc2ccc(Cl)c(Cl)c2)c1 | · | · | · | · | · | 1
[Cu].[NH-][C@H](CC(=O)O)C(=O)O.[NH-][C@H](CC(=O)O)C(=O)O | · | · | · | · | · | 3
COc1ccc2nc(NC(=O)CCc3nc(-c4ccccc4F)no3)sc2c1 | 204* | 48 | 34 | 2 | 0 | -6
COc1cccc(/C=N/NC(=O)c2cc(-c3cccn3C)n[nH]2)c1O | · | · | · | · | 7.1* | ·
O=C1/C(=C\c2ccccc2)[C@@H](NC2CCCCC2)c2ccccc21 | · | · | · | · | · | 25
O=C1N=C(c2ccccc2)S/C1=C\c1cccs1 | 112 | 23 | 57*[fluorescence artefact?] | -12 | 6.7* | 1
CCOc1ccc(-c2c[n+]3c(n2-c2ccccc2)CCCCC3)cc1 | · | · | · | · | -1 | ·
COc1ccc2c(c1)n([O-])c1c([n+]2=O)CCC1 | 65 | 51* | 20 | -10 | · | -4
CC(=O)Nc1nc2n(n1)C(c1ccccc1)C=C(c1ccccc1)N2 (centres undefined) | 100 | 12 | -1 | -7 | -4 | -8
COc1ccc(OC)c(N=c2oc3c(OC)cccc3cc2C(=O)NCc2ccco2)c1 | 44 | 50*[fluorescence artefact?] | 75*[fluorescence artefact?] | 18 | · | -1
CCCNC(=O)NC(=O)COC(=O)c1ccc(OC)c(S(=O)(=O)N2CCCc3ccccc32)c1 | 86 | -3 | -4 | 8 | -1 | 1
COc1ccc(S(=O)NC2CCCCC2)c(OC)c1C (centres undefined) | 109 | -10 | -5 | 18 | -3 | 1
CCn1c(SCc2cc(=O)[nH]c3ccccc23)nnc1C1CC1 | · | · | · | · | -1 | ·
Cc1cc(C)c(C(=O)CSc2nnc(-c3ccccc3Br)o2)cc1C | 273*[fluorescence artefact?] | 17 | 4 | -14 | 0 | 2
CN1C(=O)c2ccccc2C(C(=O)NCC2CCCO2)C1c1c[nH]c2ccccc12 (centres undefined) | 97 | 81*[fluorescence artefact?] | -6 | 6 | -2 | 4
SMILES | ERa SRC1 pot | ERb SRC1 inh | ERa coact inh | MRP reversal | MRP-1 activ | Smad3 inh
O=C(Oc1ccccc1C(=O)Nc1ccccc1)c1ccccc1Br | · | · | · | · | -2 | ·
O=C(CSc1nc2ccccc2c(=O)[nH]1)c1cccs1 | 118 | 16 | 13 | -4 | -1 | -1
O=c1oc2ccccc2c(O)c1/C=N/c1nc(-c2ccc(O)c(O)c2)cs1 | · | · | · | · | · | 23
CC(C)[C@]1(Cl)CC[C@H]2[C@]3(C)CCC[C@@](C)(C(=O)O)[C@H]3C[C@@H](Cl)[C@]2(Cl)[C@H]1Cl | · | · | · | · | · | 37
O=C1NCCCC2c3cc(O)c4ccccc4c3OC12N1CCCCC1 (centres undefined) | 37 | 55* | 43 | -27 | -3 | 29
Cc1ccc(-c2csc3nnc(SCc4csc(C)n4)n23)cc1 | 365*[fluorescence artefact?] | 0 | 1 | -9 | -1 | 10
CSc1nc(N2CCOCC2)c2c3c(sc2n1)CCC3 | 78 | 62*[fluorescence artefact?] | 18 | 10 | -1 | -3
Cn1cnc([N+](=O)[O-])c1Sc1nc(N)nc2c1ncn2[C@@H]1C[C@H](O)[C@@H](CO)O1 | · | · | · | · | · | 8
